According to PubChem BioAssay (NCI):
“And” between values parts separate entries of the source, which are not always exact repeats. Identical values can stand only once. About 83,000 compounds went through this panel and 20% of them were active in at least one assay; those are over-represented in the sample as a whole.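 Values shown are percent growth following 48 h exposure of cells in 96-well plates to a single concentration of compound; below 10 was considered active.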 The source made the active and inactive calls.

Tests used:
Assay in all cases: NCI-60 one-dose screen, 48 h (100 = growth as untreated, 0 = no growth, -100 = all killed)
[1] = system: HT29 colon; conditions: 10 µM
[2] = system: SNB-75 CNS; conditions: 10 µM
[3] = system: U251 CNS; conditions: 10 µM
[4] = system: PC-3 prostate; conditions: 10 µM
[5] = system: SK-MEL-5 melanoma; conditions: 10 µM
[6] = system: UACC-62 melanoma
[7] = system: LOX IMVI melanoma; conditions: 10 µM
[8] = system: SK-MEL-28 melanoma; conditions: 10 µM
[9] = system: SK-MEL-2 melanoma; conditions: 10 µM
[10] = system: SN12C renal; conditions: 10 µM
[11] = system: UO-31 renal; conditions: 10 µM
[12] = system: TK-10 renal
[13] = system: ACHN renal; conditions: 10 µM
[14] = system: CAKI-1 renal; conditions: 10 µM
[15] = system: A498 renal; conditions: 10 µM
[16] = system: CCRF-CEM leukemia; conditions: 10 µM
[17] = system: MOLT-4 leukemia; conditions: 10 µM unless noted
[18] = system: SNB-19 CNS; conditions: 10 µM

O=C1C=CC(=O)N1c1ccc(N2C(=O)C=CC2=O)cc1
growth [1]: 105% (inactive) | growth [2]: 95.6% (inactive) | growth [3]: 101% (inactive) | growth [4]: 112% (inactive) | growth [5]: 103% (inactive) | growth ([6]; 10 µM): 96.5% (inactive) | growth [7]: 85% (inactive) | growth [8]: 135% (inactive) | growth [9]: 108% (inactive) | growth [10]: 102% (inactive) | growth [11]: 76.7% (inactive) | growth ([12]; 10 µM): 92% (inactive) | growth [13]: 92.2% (inactive) | growth [14]: 69.9% (inactive) | growth [15]: 149% (inactive) | growth [16]: 15.9% (inactive) | growth [17]: -9.11% (active)

O=C1c2ccccc2CCC1(Br)Br
growth [1]: 12% (inactive) | growth [2]: 56.6% (inactive) | growth [18]: 89.4% (inactive) | growth [4]: 54.5% (inactive) | growth ([6]; 10 µM): 32.1% (inactive) | growth [8]: 56.5% (inactive) | growth [10]: 28.3% (inactive) | growth [11]: 28% (inactive) | growth ([12]; 10 µM): -11% (active) | growth [13]: -95.2% (active) | growth [14]: 18.7% (inactive) | growth [15]: 70.8% (inactive) | growth [16]: -22.2% (active) | growth [17]: -13.4% (active)

NCc1c(O)ccc2ccccc12
growth [1]: 103% (inactive) | growth [2]: 73.5% (inactive) | growth [3]: 103% (inactive) | growth [4]: 84.9% (inactive) | growth [5]: 86.3% (inactive) | growth ([6]; 10 µM): 95.4% (inactive) | growth [7]: 101% (inactive) | growth [8]: 105% (inactive) | growth [9]: 98.2% (inactive) | growth [10]: 90.9% (inactive) | growth [11]: 81.3% (inactive) | growth ([12]; 10 µM): 108% (inactive) | growth [13]: 103% (inactive) | growth [14]: 74.3% (inactive) | growth [15]: 105% (inactive) | growth [16]: 93% (inactive) | growth [17]: 93.3% (inactive)

CN(C)CCNc1cccc2sc3ccc(O)cc3c(=O)c12
growth [1]: 6.36% (active) | growth [2]: 31.8% (inactive) | growth [18]: 57.4% (inactive) | growth [4]: 38.7% (inactive) | growth [5]: 44% (inactive) | growth ([6]; 10 µM): 57.8% (inactive) | growth [7]: 18.3% (inactive) | growth [8]: 69.2% (inactive) | growth [9]: 64% (inactive) | growth [10]: 40.4% (inactive) | growth [11]: 20% (inactive) | growth ([12]; 10 µM): 58% (inactive) | growth [13]: 14.9% (inactive) | growth [14]: 5.13% (active) | growth [15]: 92.5% (inactive) | growth [17]: 14.3% (inactive)

C=C(C)[C@@H]1CCc2c(O)c(O)c(=O)cc(C)c2C1
growth ([6]; 100 µM): -52.3% (active) and -85% (active) | growth ([12]; 100 µM): -17% (active) and -96.5% (active)

CO[C@@]12[C@H](COC(N)=O)C3=C(C(=O)C(C)=C(N)C3=O)N1C[C@@H]1N[C@@H]12
growth ([6]; 25 µM): -83.6% (active) and -100% (active) | growth ([12]; 25 µM): -32.7% (active) and -74.4% (active)

COc1cccc(C(c2cc3c(cc2O)OCO3)N2CCOCC2)c1OC (stereo not given)
growth [1]: 106% (inactive) | growth [2]: 91.2% (inactive) | growth [18]: 98.5% (inactive) | growth [3]: 101% (inactive) | growth [4]: 95.7% (inactive) | growth [5]: 99.1% (inactive) | growth ([6]; 10 µM): 95.3% (inactive) | growth [7]: 97.3% (inactive) | growth [9]: 101% (inactive) | growth [10]: 97.8% (inactive) | growth [11]: 88.7% (inactive) | growth ([12]; 10 µM): 101% (inactive) | growth [13]: 103% (inactive) | growth [14]: 94.7% (inactive) | growth [15]: 75.3% (inactive) | growth [16]: 97.1% (inactive) | growth [17]: 96% (inactive)

COc1cc(N)ccc1Nc1c2ccccc2nc2ccccc12
growth [1]: -62.4% (active) | growth [2]: 91% (inactive) | growth [18]: 99.7% (inactive) | growth [4]: 59% (inactive) | growth [5]: 85% (inactive) | growth ([6]; 10 µM): 89.6% (inactive) | growth [7]: -23.6% (active) | growth [8]: 107% (inactive) | growth [9]: 109% (inactive) | growth [10]: 81% (inactive) | growth [11]: 50.6% (inactive) | growth ([12]; 10 µM): 88.3% (inactive) | growth [13]: 88.6% (inactive) | growth [14]: 70.5% (inactive) | growth [15]: 87.3% (inactive) | growth [17]: 2.72% (active)

N#CC(=S)Nc1cccc(Cl)c1
growth ([6]; 100 µM): 1.5% (active) and -86.8% (active) | growth ([12]; 100 µM): 5.57% (active) and -9.55% (active)

COc1ccc(N)c2c1C(=O)c1ccccc1C2=O
growth [1]: 93.6% (inactive) | growth [2]: 95.6% (inactive) | growth [18]: 101% (inactive) | growth [3]: 97.9% (inactive) | growth [4]: 89.6% (inactive) | growth ([6]; 10 µM): 94.3% (inactive) | growth [7]: 104% (inactive) | growth [8]: 128% (inactive) | growth [9]: 99.5% (inactive) | growth [10]: 93.9% (inactive) | growth [11]: 68.5% (inactive) | growth ([12]; 10 µM): 102% (inactive) | growth [13]: 96.9% (inactive) | growth [14]: 74% (inactive) | growth [15]: 93.4% (inactive) | growth [16]: 89.9% (inactive) | growth [17]: 67% (inactive)

O=C(O)c1ccccc1.[Ag]
growth [1]: 97.9% (inactive) | growth [2]: 110% (inactive) | growth [18]: 105% (inactive) | growth [3]: 97% (inactive) | growth [4]: 86.8% (inactive) | growth [5]: 28.5% (inactive) | growth ([6]; 10 µM): 105% (inactive) | growth [7]: 17% (inactive) | growth [8]: 106% (inactive) | growth [9]: 122% (inactive) | growth [10]: 102% (inactive) | growth [11]: 103% (inactive) | growth ([12]; 10 µM): 109% (inactive) | growth [13]: 111% (inactive) | growth [14]: 90.2% (inactive) | growth [16]: 15.4% (inactive) | growth [17]: 102% (inactive)

N#CC(=C1C=CC(=NO)C=C1)c1ccccc1
growth [1]: 1.57% (active) | growth [2]: -1.66% (active) | growth [18]: 59.6% (inactive) | growth [3]: 9.88% (active) | growth [4]: 3.44% (active) | growth [5]: 2.56% (active) | growth [7]: -6.53% (active) | growth [8]: 76.3% (inactive) | growth [9]: 41.1% (inactive) | growth [10]: 10.3% (inactive) | growth [11]: 48.4% (inactive) | growth ([12]; 10 µM): 27.2% (inactive) | growth [13]: 9.06% (active) | growth [14]: 52.3% (inactive) | growth [15]: 48% (inactive) | growth [16]: 3.4% (active) | growth [17]: 19.2% (inactive)

C=C1N(C)c2ccc(Cl)cc2C1(C)C
growth [1]: 35.7% (inactive) | growth [2]: 62% (inactive) | growth [18]: 55.1% (inactive) | growth [3]: 22.8% (inactive) | growth [4]: 32.9% (inactive) | growth [5]: 90.5% (inactive) | growth ([6]; 10 µM): 69.5% (inactive) | growth [7]: 51.9% (inactive) | growth [8]: 84.5% (inactive) | growth [9]: 101% (inactive) | growth [10]: 54.8% (inactive) | growth [11]: 78.5% (inactive) | growth ([12]; 10 µM): 83.8% (inactive) | growth [13]: 94.9% (inactive) | growth [15]: 84.1% (inactive) | growth [16]: 42.2% (inactive) | growth [17]: 35.8% (inactive)

Clc1c(Cl)c(Cl)c2c(nnn2C2CCCO2)c1Cl (stereo not given)
growth ([6]; 100 µM): -55.3% (active) and -99.6% (active) | growth ([12]; 100 µM): -9.89% (active) and -74.8% (active)

COc1cc2c(cc1C[N+](C)(C)CSc1ccccc1)-c1ccccc1CC2
growth ([6]; 100 µM): -96.4% (active) and -92.3% (active) | growth ([12]; 100 µM): -93.9% (active) and -97.7% (active)

Cc1c(-c2ccccc2)[nH]c2ccccc12
growth [1]: 103% (inactive) | growth [2]: 89.9% (inactive) | growth [18]: 110% (inactive) | growth [3]: 106% (inactive) | growth [4]: 87.8% (inactive) | growth ([6]; 10 µM): 96.3% (inactive) | growth [7]: 81.5% (inactive) | growth [8]: 121% (inactive) | growth [9]: 115% (inactive) | growth [10]: 114% (inactive) | growth [11]: 90.4% (inactive) | growth ([12]; 10 µM): 119% (inactive) | growth [13]: 100% (inactive) | growth [14]: 91.5% (inactive) | growth [15]: 91.3% (inactive) | growth [16]: 95.1% (inactive) | growth [17]: 99.6% (inactive)

Cc1cc(Cl)ccc1NC(=O)/C(Cl)=C1/Sc2ccccc2NC1=O
growth [1]: 107% (inactive) | growth [2]: 70.8% (inactive) | growth [18]: 94% (inactive) | growth [3]: 94.7% (inactive) | growth [4]: 78% (inactive) | growth [5]: 90% (inactive) | growth ([6]; 10 µM): 74% (inactive) | growth [7]: 73.6% (inactive) | growth [8]: 125% (inactive) | growth [10]: 106% (inactive) | growth [11]: 76.4% (inactive) | growth ([12]; 10 µM): 146% (inactive) | growth [13]: 85.4% (inactive) | growth [14]: 60.8% (inactive) | growth [15]: 131% (inactive) | growth [16]: 76.5% (inactive) | growth [17]: 83.5% (inactive)

O=C(CCc1ccccc1)ON1C(=S)C(c2ccccc2)(c2ccccc2)N=C1Sc1ccccc1
growth ([6]; 100 µM): 10.7% (inactive) and 0.462% (active) | growth ([12]; 100 µM): 28.6% (inactive) and 7.58% (active)

CC[C@@]1(OC(=O)CN(C)C)C(=O)OCc2c1cc1n(c2=O)Cc2cc3c(N)cccc3nc2-1
growth [1]: 4.94% (active) | growth [2]: -10.5% (active) | growth [18]: 11.2% (inactive) | growth [3]: 3.98% (active) | growth [4]: 18% (inactive) | growth ([6]; 10 µM): -77.8% (active) | growth [7]: -39.3% (active) | growth [8]: 16.5% (inactive) | growth [9]: -17.4% (active) | growth [10]: 7.95% (active) | growth [11]: -50.8% (active) | growth ([12]; 10 µM): 20.1% (inactive) | growth [13]: -49% (active) | growth [14]: -20.1% (active) | growth [15]: -56.6% (active) | growth [16]: 5.31% (active) | growth [17]: -0.423% (active)

Cc1cc(O)c2c(c1O)C(=O)C13C(=C2O)C(=O)C2C(O)C1C1C(O)C3C(=O)C3=C(O)c4c(O)cc(C)c(O)c4C(=O)C321 (stereo not given)
growth [1]: 3.7% (active) | growth [2]: 20% (inactive) | growth [18]: 5.61% (active) | growth [3]: 12.3% (inactive) | growth [4]: 10.3% (inactive) | growth [5]: -74.9% (active) | growth ([6]; 10 µM): -48.1% (active) | growth [7]: 7.97% (active) | growth [8]: 9.99% (active) | growth [9]: -6.64% (active) | growth [10]: 12.7% (inactive) | growth [11]: 22.6% (inactive) | growth ([12]; 10 µM): 22.3% (inactive) | growth [13]: 11.4% (inactive) | growth [14]: -33.6% (active) | growth [16]: 4.16% (active) | growth [17]: 8.98% (active)
